Measured values as given in PubChem BioAssay.

Assay: binders of probe aHhip on microarray, primary screen, stem cell growth factor project, biochemical, small-molecule microarray, fluorescence 635/667 (AID 1087);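 also: score merges spot fluorescence at 667nm with spot signal to noise ratio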
Details: higher = more signal

| SMILES | composite z-score |
| --- | --- |
| O=C1c2ccccc2[C@](Cc2ccccc2I)(C(=O)NCC(F)(F)F)[C@H](c2ccc(CO)cc2)N1Cc1ccccc1C(F)(F)F | -0.466 |
| C=CCC(OC(C)=O)[C@@H]1[C@@H](N(Cc2cccc3ccccc23)C(=O)Cc2ccc(F)cc2)c2cc(OCCCO)ccc2N1C(=O)Cc1ccc2ccccc2c1 (some centres not stated) | -0.167 |
| C=CCN1C(=O)[C@@]2(Cc3ccccc3)N=C(c3ccc(OCCCO)cc3)O[C@H]2c2ccccc21 | -0.132 |
| Cc1ccc(N2C(=O)c3ccccc3[C@@H](C(=O)NCc3ccccc3)[C@@H]2c2ccc(CO)cc2)nc1 | 0.0807 |
| CO[C@H]1COC(=O)[C@H](C)COC(=O)[C@H](Cc2ccccc2)NC(=O)CC=C[C@H]1C | -0.455 |
| CN(C)CCCC[C@@H]1NC(=O)[C@@H]2C[C@H](C(=O)NCCCCCNC(=O)CS)[C@H](c3ccc(O)cc3)N2C1=O | 0.382 |
| O=C1O[C@H](c2ccccc2)[C@H](c2ccccc2)N2[C@H]1[C@@H](C(=O)NC[C@H](O)c1ccccc1)[C@]1(C(=O)Nc3ccc(C#CC4=CCCCC4)cc31)[C@H]2c1ccc(OCCO)cc1 | 0.136 |
